# Compound activity: PubChem, National Center for Advancing Translational Sciences (NCATS)
# Giardia FBPA inh-1 – qHTS Assay for Inhibitors of Fructose-1,6-bisphosphate Aldolase from Giardia Lamblia | A8B2U2 | purified Giardia FBPA | Potency, µM (highest dose often 59.6 µM), for inactives: at the top dose activity, negative = inhibition, actives largely listed as inhibitors | hit rate 0.71% among 290,000 | AID 2451, 2010; also: nearly all actives have a fitted effect of over 55% in size
# Target sequence (A8B2U2 whole entry, looked up): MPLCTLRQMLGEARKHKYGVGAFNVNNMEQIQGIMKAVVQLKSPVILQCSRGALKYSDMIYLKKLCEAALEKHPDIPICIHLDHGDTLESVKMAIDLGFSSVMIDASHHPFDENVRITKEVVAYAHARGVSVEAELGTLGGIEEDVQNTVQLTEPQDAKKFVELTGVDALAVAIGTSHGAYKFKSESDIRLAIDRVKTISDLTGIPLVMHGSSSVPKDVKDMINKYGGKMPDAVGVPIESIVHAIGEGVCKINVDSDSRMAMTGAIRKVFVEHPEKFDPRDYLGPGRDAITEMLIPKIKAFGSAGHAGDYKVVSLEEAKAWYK
#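 40 nM FBPA preincubated 10 min at RT with compound (up to 57.5 uM final), then substrate plus GAPDH/TPI/NAD/arsenate coupling and diaphorase/resazurin added. Fluorescence read after 20 min at RT, 525/598 nm.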
# TbPYK inhibitor – qHTS of Trypanosoma Brucei Inhibitors | TbPYK enzyme, Kinase-Glo Plus ATP luminescence, 45 min | Potency, µM (top dose mostly 76.8 µM), without a hit: top-dose activity, negative = inhibition, actives largely listed as inhibitors | hit rate 0.12% among 410,000 | AID 624173, 2012; also: nearly all actives have a fitted effect of over 50% in size
#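 Activity of T. brucei pyruvate kinase was followed by Kinase-Glo Plus luminescence after the enzyme reacted 45 min at room temperature with 130 uM ADP (final) and substrate. Test compounds were added before ADP at multiple concentrations.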
# RE007 growth inh – qHTS Assay for Inhibitors of the HIV-1 protein Vpr; AID 651644, 2012; hit rate 0.21% among 360,000; S. pombe RE007 Vpr strain, BacTiter-Glo ATP luminescence, 24 h; Potency, µM (titrated, usually from 92.2 µM), without a hit: at the top dose activity change, negative = less growth, usual class: inhibitors; active = well fitted falling curve with a large enough effect; inconclusive = small, poorly fitted or top-dose-only effect; inactive = no such curve, though single readings can be large or run the other way; also: nearly all actives have a fitted effect of over 50% in size
#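 Fission yeast strain RE007, carrying one chromosomally integrated HIV-1 vpr copy, was seeded at OD 0.01 in PMG+AL medium with 23 nL pinned compound. After 24 h at 30 °C and 99% humidity, viability was read by BacTiter-Glo luminescence.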
# LmPK inhibitor – qHTS Assay for Inhibitors of Leishmania Mexicana Pyruvate Kinase (LmPK) | Q27686 | purified LmPK, Kinase-Glo ATP luminescence, 1 h | Potency, µM (series often up to 57.5 µM), inactives show top-dose activity change, negative = inhibition, actives largely listed as inhibitors | hit rate 0.37% among 290,000 | AID 1721, 2009
# Target sequence (Q27686 whole entry, looked up): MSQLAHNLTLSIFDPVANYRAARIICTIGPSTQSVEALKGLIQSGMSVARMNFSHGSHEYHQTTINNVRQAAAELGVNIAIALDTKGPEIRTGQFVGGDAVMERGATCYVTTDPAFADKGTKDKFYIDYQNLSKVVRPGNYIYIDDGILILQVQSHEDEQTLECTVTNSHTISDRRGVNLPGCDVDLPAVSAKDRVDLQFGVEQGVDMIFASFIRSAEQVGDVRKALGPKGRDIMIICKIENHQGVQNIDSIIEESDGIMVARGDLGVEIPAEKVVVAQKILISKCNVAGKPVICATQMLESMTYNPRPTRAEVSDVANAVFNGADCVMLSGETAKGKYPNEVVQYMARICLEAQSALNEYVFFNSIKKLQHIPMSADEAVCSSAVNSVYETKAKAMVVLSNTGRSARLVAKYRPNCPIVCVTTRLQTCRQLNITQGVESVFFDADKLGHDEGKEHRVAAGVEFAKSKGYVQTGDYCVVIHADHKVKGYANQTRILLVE
#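 ATP generated from ADP (0.1 mM) and PEP (0.5 mM) by 0.1 nM LmPK over 1 h at room temperature (pH 7.2 imidazole buffer) was detected by coupled luciferase luminescence. Values were normalized to uninhibited and no-enzyme wells.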
# Giardia growth – qHTS Assay for Inhibitors of Fructose-1,6-bisphosphate Aldolase from Giardia Lamblia: Giardia lamblia growth inhibition | shares compounds with Giardia FBPA inh-1 | Giardia lamblia trophozoite growth inhibition | Potency, µM (highest dose often 57.5 µM), without a hit: top-dose activity change, negative = inhibition, hits mostly inhibitors | hit rate 5% among 1,500 | AID 2785, 2010;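 also: trophozoites exposed to compound for 48 h at 37 °C; nearly all actives have a fitted effect of over 70% in size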
# Mammal cell tox – qHTS Assay for Inhibitors of Fructose-1,6-bisphosphate Aldolase from Giardia Lamblia: Mammalian cellular toxicity; Potency, µM (highest dose often 57.5 µM), inactives show top-dose viability change, negative = toxicity, usual class: inhibitors; hit rate 4% among 1,500; shares compounds with Giardia FBPA inh-1; AID 2786, 2010; mammalian cell viability counter-screen, qHTS;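 also: Chinese hamster ovary cells used as mammalian cytotoxicity surrogate; viability measured as cellular ATP by luminescence; compound exposure lasted 48 h before reading; nearly all actives have a fitted effect of over 60% in size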
# Giardia FBPA inh-2 – qHTS Assay for Inhibitors of Fructose-1,6-bisphosphate Aldolase from Giardia Lamblia: Primary screen confirmation; shares compounds with Giardia FBPA inh-1; hit rate 5% among 1,500; purified Giardia aldolase enzyme activity, qHTS; Potency, µM (top dose mostly 57.5 µM), for inactives: at the top dose activity change, negative = inhibition, usual class: inhibitors; also: nearly all actives have a fitted effect of over 45% in size
# Rabbit aldolase – qHTS Assay for Inhibitors of Fructose-1,6-bisphosphate Aldolase from Giardia Lamblia: Rabbit FBPA Selectivity | shares compounds with Giardia FBPA inh-1 | Rabbit muscle FBPA enzyme inhibition, selectivity counter-screen | Potency, µM (doses to about 57.5 µM), for the others: at the top dose activity, negative = inhibition, usual class: inhibitors | hit rate 4% among 1,500 | AID 2794, 2010; also: nearly all actives have a fitted effect of over 60% in size
# GAPDH coupling – qHTS Assay for Inhibitors of Fructose-1,6-bisphosphate Aldolase from Giardia Lamblia: Coupling assay counterscreen confirmation. shares compounds with Giardia FBPA inh-1. GAPDH coupling enzyme counterscreen, biochemical, qHTS. hit rate 6% among 1,500. Potency, µM (highest dose often 57.5 µM), without a hit: at the highest dose activity change, negative = inhibition, hits mostly inhibitors; also: nearly all actives have a fitted effect of over 55% in size
# Starred values were filed as active, the others as inactive; ? = inconclusive; nt = no result shown; [ ] = remark or other dose. Rows were chosen to be rich in hits. Some 0.95% of all compounds tested hit in one or more screens of this group. Unless noted, calls follow the shape of the dose curve; as a rule, active = well fitted curve in the direction sought with a large enough effect; inconclusive = small, poorly fitted or top-dose-only effect, or another doubt; inactive = no such curve, though single readings can be large; an effect the other way counts as inactive or inconclusive. % is scaled to controls: 0 for no effect and ±100 for the full control effect; potency is read from the fitted curve at half-maximal effect.
SMILES,Giardia FBPA inh-1,TbPYK inhibitor,RE007 growth inh,LmPK inhibitor,Giardia growth,Mammal cell tox,Giardia FBPA inh-2,Rabbit aldolase,GAPDH coupling
COc1ccc(Cc2c(O)[nH]c(=S)[nH]c2=O)cc1,25µM*,?,14%,-2%,-13%[10.4 µM],15%,-6%,11%,11%
CN1CC(C(=O)c2ccccc2)C(c2ccccc2)C1 (stereo unspecified),3%,-3%,0%,2%,nt,nt,nt,nt,nt
O=C(NC(=S)Nc1nc2c(s1)CCCC2)c1ccccc1,?,-7%,nt,4%,nt,nt,nt,nt,nt
COCC(=O)N1C[C@H](C)[C@H](OC)CN(C)C(=O)c2cc(NC(=O)Nc3cccc(F)c3)ccc2OC[C@@H]1C,nt,nt,0%,nt,nt,nt,nt,nt,nt
CC(C)c1ccc(/C=N/N2CCCCC2)cc1,14µM*,-14%,10%,0%,-15%[10.4 µM],-1%,-8%,-5%,-6%
CN1CC[C@]23c4c5ccc(O)c4OC2C(O)CCC3[C@H]1C5 (stereo partly specified),nt,0%[157 µM],nt,nt,nt,nt,nt,nt,nt
O=C(NCSc1ccncn1)c1ccccc1,16µM*,1%,-16%,0%,8%[10.4 µM],1%,7%,5%,10%
O=C(Nc1ccc(/C=C/c2ccc(NC(=O)c3cc(S(=O)(=O)O)c4cccnc4c3O)cc2S(=O)(=O)O)c(S(=O)(=O)O)c1)c1cc(S(=O)(=O)O)c2cccnc2c1O,nt,10%,nt,nt,nt,nt,nt,nt,nt
CC(C)OCCCn1c(=S)[nH]c2ncccc2c1=O,-8%,-11%,9%,1%,nt,nt,nt,nt,nt
CC1=C(C#N)c2nc(N)c(C#N)c(C)c2/C1=C\c1ccc(OCC(=O)O)c(Cl)c1,20µM*,-11%,50%,-1%,?,-3%,-17%,-12%,-6%
Cc1[nH]c(=S)c(C#N)c(-c2ccco2)c1C(=O)N(C)C,20µM*,?,27%,11%,?,8%,-2%,-3%,0%
Cn1c(=O)c(C(=O)N2CCc3ccccc32)cc2cccnc21,nt,-7%,-5%,nt,nt,nt,nt,nt,nt
Cc1nn(-c2ccc(Cl)cc2)c(Cl)c1/C=N/NC(=O)c1ccc(NS(=O)(=O)c2cccs2)cc1,nt,-21%,-3%,nt,nt,nt,nt,nt,nt
COc1ccc(OC)c(C2C(C(=O)Nc3ccccc3OC)=C(C)Nc3c(C(=O)Nc4ccc(F)cc4)cnn32)c1 (stereo unspecified),nt,1%,nt,nt,nt,nt,nt,nt,nt
CN1CC[C@@]2(C)c3cc(O)ccc3N(C)C2O1 (stereo partly specified),0.63µM*,-20%,nt,nt,?,-21%,2.5µM*,3.5µM*,4.5µM*
NC(=O)CSc1ncc2c(n1)-c1ccccc1N(Cc1ccc(Cl)cc1)S2(=O)=O,nt,-7%,nt,nt,nt,nt,nt,nt,nt
CN(C)c1ccc(C=C2C(=O)NC(=O)NC2=O)cc1,nt,-26%,6%,nt,nt,nt,nt,nt,nt
S=c1[nH]nc(-c2ccccn2)n1/N=C/c1ccco1,20µM*,-34%,12%,13%,7%[10.4 µM],15%,4%,16%,5%
CC1=C(C(=O)Nc2ccc(C)cc2C)C(CC(C)C)n2nc(SCc3ccccc3C)nc2N1 (stereo unspecified),nt,4%,nt,nt,nt,nt,nt,nt,nt
Cc1ccc(/C=C2/C(=O)C3(C)CCC2C3(C)C)cc1 (stereo unspecified),nt,-9%,nt,nt,nt,nt,nt,nt,nt
CC(C)CCCC(C)C1CC(=O)C2=C3CCC4CC(O)CCC4(C)C3CCC21C (stereo unspecified),nt,-9%,nt,nt,nt,nt,nt,nt,nt
CC(=O)Nc1ccc(S(=O)(=O)NNC(=S)NCC2CCCO2)cc1 (stereo unspecified),13µM*,-4%,-8%,0%,133%,2%,11%,9%,11%
S=C(Nc1nc2c(s1)CCCC2)NC1CC1,14µM*,-11%,-10%,3%,-13%,3%,3%,2%,2%
CCc1ccc(Nc2n[n+](-c3ccccc3)c(-c3ccc(N(CC)CC)cc3)s2)cc1,25µM*,-6%,-1%,-2%,4%,?,4%,5%,6%
Cn1c(=O)c2c([nH]c(=S)n2CCCc2ccccc2)n(C)c1=O,10µM*,2.5µM*,13%,-8%,-20%[10.4 µM],4%,6%,-17%,16%
SMILES,Giardia FBPA inh-1,TbPYK inhibitor,RE007 growth inh,LmPK inhibitor,Giardia growth,Mammal cell tox,Giardia FBPA inh-2,Rabbit aldolase,GAPDH coupling
CCOC(=O)CCc1c(C)nc(-n2[nH]c(C)c(CCO)c2=O)[nH]c1=O,14µM*,0%,-14%,1%,5%[10.4 µM],0%,-4%,5%,-1%
O=C(CC1C(=O)OCC2CCCCN21)Nc1ccccc1C(F)(F)F (stereo unspecified),22µM*,-17%,-11%,2%,54%,23%,5%,0%,13%
CC1=NOC(=O)/C1=C\c1ccc(-c2ccc(Cl)c(C(=O)O)c2)o1,-21%,-14%,7%,-15%,nt,nt,nt,nt,nt
Cc1ccccc1C(=O)Nc1ccc2c(c1)OCCO2,-1%,-14%,11%,-10%,nt,nt,nt,nt,nt
O=C(NCCN1CCNC1=O)c1ccc2sc([C@H]3C[C@H](O)[C@@H](CO)O3)nc2c1,nt,-8%,-7%,nt,nt,nt,nt,nt,nt
N#C/C(=C/c1ccco1)C(N)=S,16µM*,0%,-15%,6%,?,6%,2%,2%,6%
CCCCN(C(=O)c1oc2ccc(OCC)cc2c1C)c1c(N)n(CCCC)c(=O)[nH]c1=O,nt,6%,4%,nt,nt,nt,nt,nt,nt
Cc1ccc2c(Cn3cc(C(F)(F)F)cc(Cl)c3=O)cc(=O)oc2c1,0%,nt,nt,3%,nt,nt,nt,nt,nt
O=C(NC(=S)N1CCN(Cc2ccccc2)CC1)c1cccnc1,18µM*,?,-6%,-12%,?,12%,2%,3%,8%
O=[N+]([O-])c1ccccc1/C=N/n1c(C(F)(F)F)n[nH]c1=S,18µM*,?,?,5%,-2%[10.4 µM],4%,?,?,?
N#C/C(=N\Nc1ccccc1)C(N)=S,20µM*,-7%,27%,6%,?,7%,12%,24%,13%
N#C/C(=C(\O)c1cc(Cl)sc1Cl)c1nc2ccccc2[nH]1,25µM*,-7%,-5%,3%,11%,1%,-19%,3%,?
